Assay results published in PubChem BioAssay (Tox21).
Inconclusive results are not listed. Active and inactive are the calls of the source. Unless noted, the call rests on the fitted dose curve; in most records, active means well fitted curve in the direction sought with a large enough effect in the repeat runs; inconclusive means weak or mixed curves; inactive means no such curve, though single readings can be large; an effect the other way counts as inactive or inconclusive.

Tests used:
[1] = qHTS assay for small molecule agonists of the p53 signaling pathway (AID 651631; calls by dose curve; further: nearly all actives have a fitted effect of over 15% in size)
Summary of the method: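 HCT-116 cells carrying a beta-lactamase reporter under p53 response elements were dosed with compound for 16 h at 37 °C. LiveBLAzer B/G FRET substrate was then added for 2 h at room temperature, and fluorescence intensity was read to detect pathway agonism.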

[2] = qHTS assay for small molecules that induce genotoxicity in human embryonic kidney cells expressing luciferase-tagged ATAD5 (AID 651632); further: nearly all actives have a fitted effect of over 15% in size
Summary of the method: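 DMSO vehicle served as the control. HEK293T reporter cells, 16 hr at 37C, then 30 min Amplite at room temperature; ATAD5 induction is measured as luciferase activity.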

[3] = qHTS assay for small molecule agonists of the p53 signaling pathway - cell viability (AID 651633; calls by dose curve;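 further: p53RE-bla HCT reporter cells with a stable beta-lactamase p53 reporter; series mostly up to about 83 µM; nearly all actives have a fitted effect of over 30% in size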)
Summary of the method: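 Viability counter-read: CellTiter-Glo luminescence (30 min, room temperature) in the same p53RE-bla plates. These plates had been exposed to compounds for 16 h at 37 C.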

[4] = qHTS assay for small molecules that induce genotoxicity in human embryonic kidney cells expressing luciferase-tagged ATAD5 - cell viability (AID 651634; calls by dose curve; further: nearly all actives have a fitted effect of over 25% in size)
Summary of the method: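 Here HEK293T cells with the ATAD5 luciferase reporter are incubated with test compounds for 15.5 hr, and cytotoxicity is then gauged by measuring protease activity in live cells using fluorescence.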

[5] = qHTS assay for small molecule disruptors of the mitochondrial membrane potential - cell viability (AID 720634; calls by dose curve;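 further: human HepG2 liver cancer cells; series mostly up to about 83 µM; nearly all actives have a fitted effect of over 20% in size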)
Summary of the method: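 Viability of HepG2 cells is scored from ATP content by luminescence; cells are exposed to compound for 1 hr at 37 C and 5% CO2, then dosed with m-MPI dye before the CellTiter-Glo reagent.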

[6] = qHTS assay to test for compound auto fluorescence at 590 nm (red) in HepG2 cells (AID 720674)
Summary of the method: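 We screened compounds on adherent HepG2 cells, incubating them for an hour at 37 C in 5% CO2 before reading emission at 590 nm under 540 nm excitation; values reflect equivalence to Rose Bengal sodium fluorescence.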

[7] = qHTS assay to test for compound auto fluorescence at 535 nm (green) in HepG2 cells (AID 720675)
[8] = qHTS assay to test for compound auto fluorescence at 460 nm (blue) in HEK293 cells (AID 720678)
Summary of the method: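 Blue-channel (Ex/Em 405/460 nm) intensity measured in HEK293 cultures after overnight compound exposure at 37C; signal expressed relative to triamterene. Cells plated 2,000 per well in 10% dialyzed FBS medium and allowed 4-5 hr to attach.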

[9] = qHTS assay to test for compound auto fluorescence at 590 nm (red) in HEK293 cells (AID 720679)
Summary of the method: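 Red-channel autofluorescence (Ex/Em 540/590 nm; Rose Bengal sodium reference) was measured after overnight 37C, 5% CO2 exposure of attached HEK293 cells, 2,000 per well in medium with 10% dialyzed FBS.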

[10] = qHTS assay to test for compound auto fluorescence at 535 nm (green) in HEK293 cells (AID 720680)
[11] = qHTS assay to test for compound auto fluorescence at 460 nm (blue) in HEK293 cell free culture (AID 720681)
Summary of the method: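 Blue fluorescence (Ex 405/Em 460 nm, triamterene-equivalent) was read immediately after pin transfer of compound or DMSO into medium (DMEM, 10% FBS) without cells.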

[12] = qHTS assay to test for compound auto fluorescence at 535 nm (green) in HEK293 cell free culture (AID 720682)
Summary of the method: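 Green-label autofluorescence (485 nm excitation, 535 nm emission) measured on compound added to cell-free culture medium (DMEM, 10% FBS). Output is expressed relative to fluorescein.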

[13] = qHTS assay to test for compound auto fluorescence at 590 nm (red) in HEK293 cell free culture (AID 720683)
Summary of the method: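 Red-channel autofluorescence of compounds in culture medium (DMEM, 10% FBS), no cells, measured at 540/590 nm. Rose Bengal sodium is the reference fluorophore for equivalence.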

[14] = qHTS assay to test for compound auto fluorescence at 590 nm (red) in HepG2 cell free culture (AID 720684)
Summary of the method: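 No cells present: MEM + 10% FBS only. Compound pinned in, red label read (540/590 nm). Activity = fluorescence equivalent to Rose Bengal sodium.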

[15] = qHTS assay to test for compound auto fluorescence at 460 nm (blue) in HepG2 cell free culture (AID 720685)
Summary of the method: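 Cell-free plates of MEM plus 10% FBS received 23 nL compound or DMSO vehicle; blue-channel (405/460 nm) intensity scored against triamterene as reference fluorophore.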

[16] = qHTS assay to test for compound auto fluorescence at 535 nm (green) in HepG2 cell free culture (AID 720686)
[17] = qHTS assay to test for compound auto fluorescence at 460 nm (blue) in HepG2 cells (AID 720687)
Summary of the method: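 Blue-channel autofluorescence (Ex/Em 405/460 nm, triamterene-equivalent) was measured after 1 hr compound exposure at 37 C, 5% CO2. Cells were HepG2, plated overnight at 37 C in MEM plus 10% FBS.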

[18] = molecular target: Glucocorticoid receptor (Homo sapiens) (UniProt P04150); assay: qHTS assay to identify small molecule agonists of the glucocorticoid receptor (GR) signaling pathway (AID 720691; active means well fitted activation curve with a large enough effect in the signal ratio in the repeat runs, not every such curve was filed as active; the % refers to the signal ratio)
Glucocorticoid receptor (Homo sapiens), sequence (P04150 whole entry, looked up): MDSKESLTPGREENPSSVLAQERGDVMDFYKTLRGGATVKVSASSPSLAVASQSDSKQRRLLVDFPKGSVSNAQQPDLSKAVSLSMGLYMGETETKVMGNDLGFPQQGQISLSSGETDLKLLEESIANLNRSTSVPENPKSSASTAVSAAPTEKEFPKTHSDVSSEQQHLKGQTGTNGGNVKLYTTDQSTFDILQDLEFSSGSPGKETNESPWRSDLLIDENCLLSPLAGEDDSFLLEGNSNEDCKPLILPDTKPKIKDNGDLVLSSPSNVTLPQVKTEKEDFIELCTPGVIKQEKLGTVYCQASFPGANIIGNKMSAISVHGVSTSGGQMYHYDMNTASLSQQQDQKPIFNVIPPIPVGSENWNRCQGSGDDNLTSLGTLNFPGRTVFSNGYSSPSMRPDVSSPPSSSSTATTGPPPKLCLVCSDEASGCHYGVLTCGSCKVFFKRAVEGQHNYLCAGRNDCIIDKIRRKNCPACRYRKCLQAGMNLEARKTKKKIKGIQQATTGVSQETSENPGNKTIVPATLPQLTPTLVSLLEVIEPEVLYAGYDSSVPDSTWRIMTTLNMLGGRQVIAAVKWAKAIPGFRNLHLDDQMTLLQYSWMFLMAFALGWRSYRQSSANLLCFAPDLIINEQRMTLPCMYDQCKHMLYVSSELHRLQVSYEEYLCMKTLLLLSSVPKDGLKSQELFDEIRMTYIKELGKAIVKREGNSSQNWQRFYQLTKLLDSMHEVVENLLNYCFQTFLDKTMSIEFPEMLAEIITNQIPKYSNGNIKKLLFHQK
Summary of the method: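 Compounds in DMSO, alongside positive controls, were added to GR-bla HeLa reporter cells and incubated 18 h at 37 C; GRE-driven beta-lactamase was detected by fluorescence after 2 h with FRET substrate at room temperature.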

[19] = qHTS assay for small molecule disruptors of the mitochondrial membrane potential (AID 720635)
Summary of the method: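 Mitochondrial membrane potential tracked with Mito-MPS dye, red aggregates (ex 540/em 590 nm) against green monomers (ex 490/em 535 nm). Compound treatment 1 hr at 37C, dye 30 min in HepG2.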

[20] = molecular target: Glucocorticoid receptor (Homo sapiens) (UniProt P04150); assay: qHTS assay to identify small molecule antagonists of the glucocorticoid receptor (GR) signaling pathway (AID 720692; active means well fitted inhibition curve with a large enough effect in the signal ratio in the repeat runs, not every such curve was filed as active; the % refers to the signal ratio)
Summary of the method: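 In a 1536-well cell format, compounds were added 4 h after seeding GR-bla HeLa cells, together with dexamethasone at 5 nM final; reporter activity was measured by FRET-substrate fluorescence following 18 h at 37 C.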
On the % scale 0 is the no-effect control and ±100 the full control effect.

COCC(=O)Nc1c(I)c(C(=O)NCC(O)CO)c(I)c(C(=O)N(C)CC(O)CO)c1I (stereo not given)
inactive: outcome [1] | outcome [2] | outcome [3] | Potency [4] | outcome [5] | fluorescence, relative to Rose Bengal [6] -0.339% [at 18.6 µM] | fluorescence, % of fluorescein control [7] 0.0261% [at 18.6 µM] | fluorescence, % of triamterene [8] -0.157% [at 18.6 µM] | fluorescence, % of fluorescent control [9] 0.231% [at 18.6 µM] | fluorescence, % of fluorescein [10] -0.025% [at 18.6 µM] | fluorescence, % of fluorescent control [11] -0.0015% [at 18.6 µM] | activity change [12] 0.0796% [at 18.6 µM] | fluorescence, % of fluorescent control [13] 0.0121% [at 18.6 µM] | fluorescence, % of Rose Bengal [14] 0.0461% [at 18.6 µM] | fluorescence, % of fluorescent control [15] -0.109% [at 18.6 µM] | fluorescence, % of fluorescein control [16] -0.084% [at 18.6 µM] | fluorescence, % of fluorescent control [17] -0.143% [at 18.6 µM]

CC(=O)Nc1ncc([N+](=O)[O-])s1
inactive: outcome [1] | outcome [2] | outcome [3] | Potency [4] | outcome [5] | outcome [6] | outcome [7] | outcome [8] | outcome [9] | outcome [10] | outcome [11] | outcome [12] | outcome [13] | outcome [14] | outcome [15] | outcome [16] | outcome [17]

NS(=O)(=O)c1cc2c(cc1Cl)NC(C(Cl)Cl)NS2(=O)=O (stereo not given)
inactive: outcome [1] | outcome [2] | outcome [3] | Potency [4] | fluorescence, relative to Rose Bengal [6] 0.314% [at 18.6 µM] | fluorescence, % of fluorescein control [7] 0.136% [at 18.6 µM] | fluorescence, % of triamterene [8] -0.178% [at 18.6 µM] | fluorescence, % of fluorescent control [9] -0.0605% [at 18.6 µM] | fluorescence, % of fluorescein [10] 0.0129% [at 18.6 µM] | fluorescence, % of fluorescent control [11] -0.0271% [at 18.6 µM] | activity change [12] -0.0213% [at 18.6 µM] | fluorescence, % of fluorescent control [13] 0.0566% [at 18.6 µM] | fluorescence, % of Rose Bengal [14] -0.224% [at 18.6 µM] | fluorescence, % of fluorescent control [15] -0.0397% [at 18.6 µM] | fluorescence, % of fluorescein control [16] -0.0047% [at 18.6 µM] | fluorescence, % of fluorescent control [17] -0.0034% [at 18.6 µM]

SCCSCCS
inactive: outcome [1] | outcome [2] | outcome [3] | Potency [4] | outcome [5] | outcome [6] | outcome [7] | outcome [8] | outcome [9] | outcome [10] | outcome [11] | outcome [12] | outcome [13] | outcome [14] | outcome [15] | outcome [16] | outcome [17] | Potency [18]

Cc1ccc(S(=O)(=O)NC(=O)NC2CCCCCCC2)cc1
inactive: outcome [1] | outcome [2] | outcome [3] | Potency [4] | Potency [19] | outcome [6] | outcome [7] | outcome [8] | outcome [9] | outcome [11] | outcome [12] | outcome [13] | outcome [14] | outcome [15] | outcome [16] | outcome [17] | Potency [18]

Cc1nc(C)nc(N2C[C@@H](C)N(c3ccnc([C@@H](C)O)n3)[C@@H](C)C2)n1
inactive: outcome [1] | outcome [2] | outcome [3] | Potency [4] | Potency [19] | outcome [6] | outcome [7] | outcome [8] | outcome [9] | outcome [10] | outcome [11] | outcome [12] | outcome [13] | outcome [14] | outcome [15] | outcome [16] | outcome [17] | Potency [18] | outcome [20]

O=C(O)Cc1cccc(-c2cc(CCCCCCc3ccc(O[C@H]4O[C@H](CO)[C@@H](O)[C@H](O)[C@@H]4O)c(-c4cccc(CC(=O)O)c4)c3)ccc2O[C@H]2O[C@H](CO)[C@@H](O)[C@H](O)[C@@H]2O)c1
inactive: outcome [1] | outcome [2] | outcome [3] | Potency [4] | outcome [5] | outcome [6] | outcome [7] | outcome [8] | outcome [9] | outcome [10] | outcome [11] | outcome [12] | outcome [13] | outcome [14] | outcome [15] | outcome [16] | outcome [17]

OCCCCCCCl
inactive: outcome [1] | outcome [2] | outcome [3] | Potency [4] | outcome [5] | Potency [19] | outcome [6] | outcome [7] | outcome [8] | outcome [9] | outcome [11] | outcome [12] | outcome [13] | outcome [14] | outcome [15] | outcome [16] | outcome [17] | Potency [18] | outcome [20]

CCCCOC(=O)C(C)OC(=O)CCC (stereo not given)
inactive: outcome [1] | outcome [2] | outcome [3] | Potency [4] | outcome [5] | outcome [6] | outcome [7] | outcome [8] | outcome [9] | outcome [10] | outcome [11] | outcome [12] | outcome [13] | outcome [14] | outcome [15] | outcome [16] | outcome [17] | outcome [20]

CCNC(=O)NCCCOc1cccc(CN2CCCCC2)c1
inactive: outcome [1] | outcome [2] | outcome [3] | Potency [4] | outcome [5] | outcome [6] | outcome [7] | outcome [8] | outcome [9] | outcome [11] | outcome [12] | outcome [13] | outcome [14] | outcome [15] | outcome [16] | outcome [17] | Potency [18]

OC(CCN1CCCCC1)(c1ccccc1)c1ccccc1
inactive: outcome [1] | outcome [2] | outcome [3] | Potency [4] | outcome [6] | outcome [7] | outcome [8] | outcome [9] | outcome [10] | outcome [11] | outcome [12] | outcome [13] | outcome [14] | outcome [15] | outcome [16] | outcome [17]

COC(=O)CCC(=O)O
inactive: outcome [1] | outcome [2] | outcome [3] | Potency [4] | outcome [5] | Potency [19] | outcome [6] | outcome [7] | outcome [8] | outcome [9] | outcome [11] | outcome [12] | outcome [13] | outcome [14] | outcome [15] | outcome [16] | outcome [17]

CC(C)SCc1ccco1
inactive: outcome [1] | outcome [2] | outcome [3] | Potency [4] | outcome [5] | outcome [6] | outcome [7] | outcome [8] | outcome [9] | outcome [10] | outcome [11] | outcome [12] | outcome [13] | outcome [14] | outcome [15] | outcome [16] | outcome [17]

CC(=O)Nc1ccc(C)cc1
inactive: outcome [1] | outcome [2] | outcome [3] | Potency [4] | outcome [6] | outcome [7] | outcome [8] | outcome [9] | outcome [10] | outcome [11] | outcome [12] | outcome [13] | outcome [14] | outcome [15] | outcome [16] | outcome [17]

CCN1CN(CC)CN(CC)C1
inactive: outcome [1] | outcome [2] | outcome [3] | Potency [4] | outcome [5] | Potency [19] | outcome [6] | outcome [7] | outcome [8] | outcome [9] | outcome [11] | outcome [12] | outcome [13] | outcome [14] | outcome [15] | outcome [16] | outcome [17] | Potency [18] | outcome [20]
